Measurements from PubChem BioAssay (Tox21).
Records with an inconclusive call do not appear. Calls of active or inactive are those of the source. Unless noted, calls follow the shape of the dose curve; as a rule, active = well fitted curve in the direction sought with a large enough effect in the repeat runs; inconclusive = weak or mixed curves; inactive = no such curve, though single readings can be large; an effect the other way counts as inactive or inconclusive.

Assays:
[1] = qHTS assay to identify small molecule antagonists of the thyroid receptor (TR) signaling pathway (AID 743065); also: series mostly up to about 70 µM; nearly all actives have a fitted effect of over 55% in size
Procedure, shortened: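 Antagonism measured as loss of luciferase signal in GH3 cells stably carrying a TRE-luciferase reporter, co-treated with compound and T3 (1 nM final) for 23.5 h at 37 C. Viability was read in the same well by CellTiter-Fluor.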

[2] = test system: thyroid hormone receptor (rat, GH3 cells); assay: qHTS assay to identify small molecule agonists of the thyroid receptor (TR) signaling pathway (AID 743066; calls by dose curve)
[3] = molecular target: Estrogen receptor (Homo sapiens) (UniProt P03372); assay: qHTS assay to identify small molecule antagonists of the estrogen receptor alpha (ER-alpha) signaling pathway (AID 743069; active = well fitted curve in the direction sought with a large enough effect in the signal ratio in the repeat runs, not every such curve was filed as active; the % refers to the signal ratio)
Estrogen receptor (Homo sapiens), sequence (P03372 whole entry, looked up): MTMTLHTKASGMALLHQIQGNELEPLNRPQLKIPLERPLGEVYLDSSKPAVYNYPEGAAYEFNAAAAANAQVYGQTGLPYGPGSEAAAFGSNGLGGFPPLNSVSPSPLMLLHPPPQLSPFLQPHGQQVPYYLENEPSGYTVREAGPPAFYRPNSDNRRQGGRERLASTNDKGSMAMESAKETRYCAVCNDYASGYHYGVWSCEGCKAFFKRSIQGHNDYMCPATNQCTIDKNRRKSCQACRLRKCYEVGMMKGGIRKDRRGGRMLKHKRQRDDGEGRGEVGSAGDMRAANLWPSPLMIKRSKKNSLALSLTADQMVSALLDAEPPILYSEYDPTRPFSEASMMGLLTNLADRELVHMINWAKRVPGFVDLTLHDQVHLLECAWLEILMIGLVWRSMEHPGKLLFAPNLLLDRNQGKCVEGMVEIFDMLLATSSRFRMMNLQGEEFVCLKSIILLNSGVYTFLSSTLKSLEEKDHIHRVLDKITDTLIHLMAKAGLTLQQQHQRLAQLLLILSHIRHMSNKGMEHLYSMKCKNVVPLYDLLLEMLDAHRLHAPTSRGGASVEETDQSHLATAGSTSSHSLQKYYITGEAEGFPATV
Procedure, shortened: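 Compound effects are measured against 17beta-estradiol stimulation in HEK293 cells with a UAS-controlled beta-lactamase reporter for ER-alpha. Exposure lasts 18 hr at 37C; LiveBLAzer B/G FRET substrate follows for 2 hr at room temperature.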

[4] = qHTS assay to identify small molecule antagonists of the estrogen receptor alpha (ER-alpha) signaling pathway - cell viability counter screen (AID 743074; calls by dose curve;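 also: HEK293 cells carrying ER-alpha-UAS-bla reporter stimulated with 17beta-estradiol; nearly all actives have a fitted effect of over 45% in size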)
[5] = molecular target: Estrogen receptor (Homo sapiens) (UniProt P03372); assay: qHTS assay to identify small molecule agonists of the estrogen receptor alpha (ER-alpha) signaling pathway (AID 743075; calls by dose curve; also: potency is read from the fitted curve at half-maximal effect)
[6] = molecular target: Estrogen receptor (Homo sapiens) (UniProt P03372); assay: qHTS assay to identify small molecule agonists of the estrogen receptor alpha (ER-alpha) signaling pathway using the BG1 cell line (AID 743079); also: nearly all actives have a fitted effect of over 20% in size; also: potency is read from the fitted curve at half-maximal effect
[7] = qHTS assay to identify small molecule antagonists of the estrogen receptor alpha (ER-alpha) signaling pathway using the BG1 cell line (AID 743080; calls by dose curve;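 also: BG1 cells stimulated with 17beta-estradiol alongside compound; series mostly up to about 70 µM; nearly all actives have a fitted effect of over 25% in size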)
Procedure, shortened: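 BG1-Luc-4E2 cells (endogenous full-length ER-alpha, stable 4×ERE-luciferase) were starved 5 days in phenol-red-free medium with 10% charcoal-stripped FBS, plated 24 h, then given compound plus 17beta-estradiol for 21.5 h at 37 C; ONE-Glo luminescence read after 30 min.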

[8] = qHTS assay to identify small molecule antagonists of the estrogen receptor alpha (ER-alpha) signaling pathway using the BG1 cell line - cell viability counter screen (AID 743081);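 also: compound given together with 17beta-estradiol as the ER stimulus; nearly all actives have a fitted effect of over 45% in size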; also: potency is read from the fitted curve at half-maximal effect; as to activity change, negative = cytotoxicity: series mostly up to about 70 µM
[9] = molecular target: Aromatase (Homo sapiens) (UniProt P11511); assay: qHTS assay to identify aromatase inhibitors (AID 743083); also: series mostly up to about 70 µM; nearly all actives have a fitted effect of over 55% in size
Aromatase (Homo sapiens), sequence (P11511 whole entry, looked up): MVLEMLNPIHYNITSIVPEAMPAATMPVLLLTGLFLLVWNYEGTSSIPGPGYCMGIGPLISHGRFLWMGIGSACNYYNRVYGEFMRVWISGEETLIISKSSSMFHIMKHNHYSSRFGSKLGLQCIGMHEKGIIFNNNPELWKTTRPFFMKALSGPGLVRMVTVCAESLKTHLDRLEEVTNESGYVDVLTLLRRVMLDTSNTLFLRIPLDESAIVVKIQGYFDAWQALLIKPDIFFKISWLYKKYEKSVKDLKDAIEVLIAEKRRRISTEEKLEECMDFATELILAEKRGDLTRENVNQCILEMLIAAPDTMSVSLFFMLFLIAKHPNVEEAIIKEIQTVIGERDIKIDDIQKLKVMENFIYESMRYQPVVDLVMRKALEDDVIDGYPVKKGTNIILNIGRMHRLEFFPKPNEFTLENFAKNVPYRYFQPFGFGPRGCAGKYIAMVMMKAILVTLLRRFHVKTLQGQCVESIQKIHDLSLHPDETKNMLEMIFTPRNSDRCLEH

[10] = qHTS assay to identify small molecule antagonists of the thyroid receptor (TR) signaling pathway - cell viability counter screen (AID 743064); also: nearly all actives have a fitted effect of over 50% in size; also: potency is read from the fitted curve at half-maximal effect
Procedure, shortened: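 Viability of T3-stimulated (1 nM final) GH3.TRE-Luc cells is measured by CellTiter-Fluor fluorescence after 23.5 h compound exposure at 37 °C plus 30 min reagent incubation.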
% is scaled to controls: 0 for no effect and ±100 for the full control effect.

NCc1ccccc1Sc1ccccc1CO
inactive: Potency [1] | Potency [2] | Potency [3] | Potency [4] | Potency [5] | Potency [6] | Potency [7] | Potency [8] | Potency [9]

CC(C)CC(=O)C1C(=O)c2ccccc2C1=O
inactive: Potency [10] | Potency [4] | Potency [5] | Potency [6] | Potency [8] | Potency [9]

CCN(CC)c1ccc2c(-c3ccccc3C(=O)O)c3ccc(=[N+](CC)CC)cc-3oc2c1
inactive: Potency [4] | Potency [5]
active: Potency [10] 5.45 µM | Potency [8] 9.69 µM

O=C1CCC(=O)O1
inactive: Potency [1] | Potency [2] | Potency [3] | Potency [4] | Potency [5] | Potency [6] | Potency [7] | Potency [8] | Potency [9]

CCN(CC)CCOC(=O)C(c1ccccc1)C1CCCCC1 (centres undefined)
active: Potency [10] 26.6 µM
inactive: Potency [3] | Potency [4] | Potency [5] | Potency [6] | Potency [7] | Potency [8] | Potency [9]

CCOc1ccc(N=Nc2ccc(/C=C/c3ccc(N=Nc4ccc(OCC)cc4)cc3S(=O)(=O)O)c(S(=O)(=O)O)c2)cc1
active: Potency [10] 47.8 µM
inactive: Potency [2] | Potency [4] | Potency [9]

C=C(C)C(=O)OCCO
inactive: Potency [1] | Potency [2] | Potency [3] | Potency [4] | Potency [5] | Potency [6] | Potency [7] | Potency [8] | Potency [9]

COc1ccc(C(=O)c2ccc(OC)cc2O)c(O)c1
active: Potency [5] 8.77 µM [fluorescent] | Potency [6] 30.9 µM
inactive: Potency [1] | Potency [2] | Potency [3] | Potency [4] | Potency [8] | Potency [9]

O=C1OC(=O)C2C3C=CC(C3)C12 (centres undefined)
inactive: Potency [10] | Potency [2] | Potency [4] | Potency [8] | Potency [9]

CC1=CC[C@H](C(C)C)C=C1
inactive: Potency [10] | Potency [3] | Potency [4] | Potency [5] | Potency [6] | Potency [7] | Potency [8] | Potency [9]

C=CCOc1ccccc1OCC(O)CNC(C)C (centres undefined)
inactive: Potency [1] | Potency [2] | Potency [3] | Potency [4] | Potency [5] | Potency [6] | Potency [7] | Potency [9]

CCOC(=O)C1=C[C@]2(CC)CCCN3CCc4c(n1c1ccccc41)[C@@H]32
active: Potency [10] 9.44 µM
inactive: Potency [3] | Potency [4] | Potency [5] | Potency [6] | Potency [7] | Potency [8] | Potency [9]

COc1cc(Cl)c(OC)cc1N
inactive: Potency [10] | Potency [8] | Potency [9]

CN(C)c1ccc(/C=C/c2ccc([N+](=O)[O-])cc2)cc1
inactive: activity change, negative = cytotoxic [10] 14.3% [at 8.44 µM] | activity, negative = cytotoxicity [4] -15.2% [at 6.72 µM] | activity change, negative = cytotoxicity [8] 18.2% [at 8.47 µM] | activity, negative = inhibition [9] 68.2% [at 8.47 µM]

CCCCC(CC)COC(=O)COc1ccc(Cl)cc1Cl (centres undefined)
inactive: Potency [1] | Potency [2] | Potency [3] | Potency [4] | Potency [5] | Potency [6] | Potency [7] | Potency [8] | Potency [9]

CCCCc1nc2cccnc2n1Cc1ccc(-c2ccccc2-c2nnn[nH]2)cc1
active: Potency [10] 54.5 µM
inactive: Potency [2] | Potency [5] | Potency [6] | Potency [7] | Potency [8] | Potency [9]

C[N+]1(C)CCC(OC(=O)C(O)(c2ccccc2)C2CCCC2)C1 (centres undefined)
inactive: Potency [10] | Potency [3] | Potency [5] | Potency [6] | Potency [7] | Potency [8]

CCC(Cl)CCC(Cl)C(Cl)CC(Cl)C(Cl)C(Cl)CCl (centres undefined)
inactive: Potency [10] | Potency [2] | Potency [4] | Potency [8] | Potency [9]

CN1C[C@H]2c3ccccc3Oc3ccc(Cl)cc3[C@@H]2C1
active: Potency [10] 15 µM
inactive: Potency [3] | Potency [4] | Potency [5] | Potency [6] | Potency [8]

CN(C)c1ccc(C(c2ccccc2)c2ccc(N(C)C)cc2)cc1
inactive: Potency [10] | Potency [2] | Potency [4] | Potency [8] | Potency [9]

O=C(c1ccc(F)cc1)C1CCN(CCn2c(=S)[nH]c3ccccc3c2=O)CC1
inactive: Potency [10] | Potency [2] | Potency [4] | Potency [8] | Potency [9]

CCCCCCCCO[C@@H]1O[C@H](CO)[C@@H](O)[C@H](O)[C@H]1O
inactive: Potency [1] | Potency [2] | Potency [3] | Potency [4] | Potency [5] | Potency [6] | Potency [8] | Potency [9]
